LmPK inhibitor: blocks Leishmania mexicana pyruvate kinase activity; 0.37% of 290,000 active; purified LmPK, Kinase-Glo ATP luminescence, 1 h; Potency, µM (highest dose often 57.5 µM), inactives show top-dose activity change, negative = inhibition, usual class: inhibitors; Q27686; further: on the % scale 0 is the no-effect control and ±100 the full control effect
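In 50 mM imidazole pH 7.2 with 7 mM MgCl2, LmPK (0.1 nM) turned over PEP (0.5 mM) and ADP (0.1 mM) for 1 h at room temperature. Luciferase read-out of ATP.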
Tb PYK inh: blocks Trypanosoma brucei pyruvate kinase; Q57TT1; TbPYK enzyme, Kinase-Glo Plus ATP luminescence, 45 min; Potency, µM (highest dose often 76.8 µM), for inactives: top-dose activity, negative = inhibition, usual class: inhibitors; 0.12% of 410,000 active; further: on the % scale 0 is the no-effect control and ±100 the full control effect; nearly all actives have a fitted effect of over 50% in size
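Luminescent Kinase-Glo Plus end-point after 45 min room-temperature reaction of T. brucei pyruvate kinase started with 130 uM ADP (final). Buffer TEA 50 mM pH 7.2 with KCl, MgCl2, BSA, Tween-20; titration-based qHTS with fitted concentration-effect curves.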
Giardia FBPA inh-1: Giardia lamblia aldolase inhibition; A8B2U2; purified Giardia FBPA; Potency, µM (doses to about 59.6 µM), for the others: at the top dose activity, negative = inhibition, actives largely listed as inhibitors; 0.71% of 290,000 active; AID 2451; further: on the % scale 0 is the no-effect control and ±100 the full control effect; nearly all actives have a fitted effect of over 55% in size
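Giardia FBPA (40 nM reagent) was preincubated 10 min at RT with compound (up to 57.5 uM final), then substrate plus GAPDH/TPI/NAD/arsenate coupling system with diaphorase/resazurin was added; resorufin fluorescence (525/598 nm) was read after 20 min.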
Sm TGR inh: S. mansoni TGR enzyme inhibition | Q962Y6 | purified TGR, DTNB reduction, TNB absorbance 405 nm | Potency, µM (series often up to 114 µM), without a hit: at the highest dose activity change, negative = inhibition, actives largely listed as inhibitors | 3% of 360,000 active; further: on the % scale 0 is the no-effect control and ±100 the full control effect; nearly all actives have a fitted effect of over 60% in size
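Kinetic colorimetric format: TGR-catalysed, NADPH-driven DTNB reduction monitored via TNB absorbance. Enzyme dispensed at 20 nM; compound exposure 15 min at room temperature before reaction start.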
RE007 growth inh: less growth of the S. pombe RE007 Vpr strain; S. pombe RE007 Vpr strain, BacTiter-Glo ATP luminescence, 24 h; AID 651644; Potency, µM (highest dose often 92.2 µM), for the others: at the highest dose activity change, negative = less growth, usual class: inhibitors; 0.21% of 360,000 active; active means well fitted falling curve with a large enough effect; inconclusive means small, poorly fitted or top-dose-only effect; inactive means no such curve, though single readings can be large or run the other way; further: on the % scale 0 is the no-effect control and ±100 the full control effect; nearly all actives have a fitted effect of over 50% in size
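Fission yeast strain RE007, carrying one chromosomally integrated HIV-1 vpr copy, was seeded at OD 0.01 in PMG+AL medium with 23 nL pinned compound. After 24 h at 30 °C and 99% humidity, viability was read by BacTiter-Glo luminescence.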
NS1 function inh: blocks influenza NS1 protein function | 0.4% of 270,000 active | Potency, µM (doses to about 46.1 µM), for inactives: at the highest dose activity, positive = more growth; calls by dose curve; further: actives are rising curves; nearly all actives have a fitted effect of over 50% in size
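In this qHTS, NS1 from influenza A is expressed in budding yeast, where it slows growth. Cells are switched from glucose to 2% galactose medium (pH 6.0, -URA), treated with compound, and growth recovery is read at OD600.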
Giardia growth: inhibitors of Giardia lamblia growth | Potency, µM (series often up to 57.5 µM), without a hit: at the top dose activity change, negative = inhibition, actives largely listed as inhibitors | shares compounds with Giardia FBPA inh-1 | 5% of 1,500 active | Giardia lamblia trophozoite growth inhibition;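 further: trophozoites exposed to compound for 48 h at 37 °C; on the % scale 0 is the no-effect control and ±100 the full control effect; nearly all actives have a fitted effect of over 70% in size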
Mammalian tox: toxic to mammalian cells in Giardia aldolase counter-screen; shares compounds with Giardia FBPA inh-1; mammalian cell viability counter-screen, qHTS; Potency, µM (doses to about 57.5 µM), without a hit: at the highest dose viability change, negative = toxicity, actives largely listed as inhibitors; 4% of 1,500 active; AID 2786;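 further: Chinese hamster ovary cells used as mammalian cytotoxicity surrogate; viability measured as cellular ATP by luminescence; compound exposure lasted 48 h before reading; on the % scale 0 is the no-effect control and ±100 the full control effect; nearly all actives have a fitted effect of over 60% in size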
Giardia FBPA inh-2: confirmation of Giardia fructose-bisphosphate aldolase inhibitors; 5% of 1,500 active; Potency, µM (titrated, usually from 57.5 µM), for the others: at the top dose activity change, negative = inhibition, most hits filed as inhibitors; shares compounds with Giardia FBPA inh-1; purified Giardia aldolase enzyme activity, qHTS; further: on the % scale 0 is the no-effect control and ±100 the full control effect; nearly all actives have a fitted effect of over 45% in size
Rabbit aldolase: rabbit FBP aldolase inhibition by Giardia aldolase hits; shares compounds with Giardia FBPA inh-1; AID 2794; Potency, µM (highest dose often 57.5 µM), for inactives: top-dose activity, negative = inhibition, hits mostly inhibitors; Rabbit muscle FBPA enzyme inhibition, selectivity counter-screen; 4% of 1,500 active; further: on the % scale 0 is the no-effect control and ±100 the full control effect; nearly all actives have a fitted effect of over 60% in size
Target sequence (P00883 whole entry, looked up): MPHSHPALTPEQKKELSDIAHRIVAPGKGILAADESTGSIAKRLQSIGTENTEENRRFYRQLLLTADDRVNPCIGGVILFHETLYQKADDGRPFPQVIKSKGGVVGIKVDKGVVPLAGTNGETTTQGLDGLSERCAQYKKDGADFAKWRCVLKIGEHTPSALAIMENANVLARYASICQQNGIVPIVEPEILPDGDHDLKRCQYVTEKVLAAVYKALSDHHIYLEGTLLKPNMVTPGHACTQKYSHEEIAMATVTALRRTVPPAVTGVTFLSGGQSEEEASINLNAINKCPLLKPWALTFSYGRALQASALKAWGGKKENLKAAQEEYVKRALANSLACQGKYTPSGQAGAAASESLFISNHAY
GAPDH counter: counter-screen for Giardia aldolase inhibitors: GAPDH coupling enzyme; shares compounds with Giardia FBPA inh-1; GAPDH coupling enzyme counterscreen, biochemical, qHTS; Potency, µM (series often up to 57.5 µM), inactives show at the highest dose activity change, negative = inhibition, actives largely listed as inhibitors; 6% of 1,500 active; AID 2795; further: on the % scale 0 is the no-effect control and ±100 the full control effect; nearly all actives have a fitted effect of over 55% in size
The depositor's hits bear a star; ? = inconclusive; . = no result given; [ ] = another dose, or the depositor's remark. Compounds with a hit are over-represented: about 3.5% of the library has one in this group of screens. Unless noted, the call rests on the fitted dose curve; in most records, active means well fitted curve in the direction sought with a large enough effect; inconclusive means small, poorly fitted or top-dose-only effect, or another doubt; inactive means no such curve, though single readings can be large; an effect the other way counts as inactive or inconclusive. Potency means the concentration at half of the fitted maximal effect.

SMILES	LmPK inhibitor	Tb PYK inh	Giardia FBPA inh-1	Sm TGR inh	RE007 growth inh	NS1 function inh	Giardia growth	Mammalian tox	Giardia FBPA inh-2	Rabbit aldolase	GAPDH counter
O=C(Nc1nnc(C2=COCCO2)o1)c1ccc(Cc2ccccc2)cc1	0%	7%	18µM*	2%	4%	-4%	?	-3%	2%	8%	-3%
O=C(Nc1ccc(N2CCOCC2)cc1)c1ccc2nc(-c3ccco3)c(-c3ccco3)nc2c1	-6%	-6%	-6%	?	-6%	-4%	.	.	.	.	.
COc1ccc(CN2CCC(N3CC(C)OC(C)C3)CC2)c(OC)c1 (stereo not drawn)	-6%	36%	?	10%	-19%	-1%	12%[38.3 µM]	10%	3%	4%	16%
CNC(=S)N(C)CCc1cc2c(c(OC)c1C=C1C(=O)NC(=O)NC1=O)OCO2	-2%	-10%	7.1µM*	?	3%	-1%	-9%[38.3 µM]	-6%	-9%	1%	3%
COc1cccc(N2CCN(Cc3ccco3)CC2)c1	-5%	23%	25µM*	-22%	-21%	10%	?	-11%	-5%	3%	9%
Cc1cc2c(c(=O)n1CCCn1ccnc1)C(c1ccco1)C(C#N)=C(N)O2 (stereo not drawn)	-2%	0%	4%	2%	-8%	-2%	.	.	.	.	.
O=C(O)COc1ccccc1C(Nc1cccnc1)c1cc(Cl)c2cccnc2c1O (stereo not drawn)	-2%	30%	18µM*	1µM*	13%	.	30%	11%	-16%	-6%	3%
COc1ccccc1/C=C/C(=O)OCC(=O)NCc1ccco1	-4%	1%	5%	1%	-8%	-5%	.	.	.	.	.
O=C(O)c1cc(-c2ccccn2)n[nH]1	-2%	.	6.3µM*	1%	1%[3.69 µM]	10%	-9%	-4%	10%	6%	12%
O=C(Cc1ccc(Cl)cc1)NCCc1c[nH]c2ccccc12	.	4%	.	.	-6%	.	.	.	.	.	.
COc1ccc(NC(=O)c2cc(C3CC3)nc3c2c(C)nn3-c2ccccc2)c(OC)c1	.	-1%	.	-2%	.	.	.	.	.	.	.
CCN(CC(=O)Nc1cc(Cl)ccc1C)C(=O)COc1ccccc1F	3%	2%	-5%	-10%	-3%	.	.	.	.	.	.
Cc1ccc(NC(=O)c2ccc(CNS(=O)(=O)c3ccc4c(c3)C(C)(C)C(=O)N4C)cc2)cc1F	.	3%	.	-1%	.	.	.	.	.	.	.
CCCc1nn2c(=O)cc(COC(=O)c3ccccc3NC(=O)c3ccc(Cl)cc3)nc2s1	.	-1%	.	-1%	.	.	.	.	.	.	.
CCOC(=O)COc1ccc(F)cc1C(=O)c1ccn2nc(-c3ccc(Cl)cc3)cc2n1	.	3%	.	-1%	.	.	.	.	.	.	.
N#CC1=C(S)N(c2ccccc2)C(c2cccs2)NC1=O (stereo not drawn)	-1%	-1%	6.3µM*	-32%	-12%	?	-17%	-5%	5%	4%	6%

Screens (PubChem BioAssay)
